Source: PubChem BioAssay (NCI)
Compounds without any hit were thinned out: in the full panel of roughly 83,000, 20% have a hit.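 Assay: single dose, 48 h. Readout: percent growth (0 = no net growth; negative = cell death). Active: <10.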 Activity calls are given as the source filed them.

Key:
Assay in all cases: NCI-60 one-dose screen, 48 h (100 = growth as untreated, 0 = no growth, -100 = all killed)
Conditions in all cases: 10 µM unless noted
DU-145 prostate = system: DU-145 prostate
K-562 leukemia = system: K-562 leukemia
MALME-3M melanoma = system: MALME-3M melanoma
MDA-MB-231 breast = system: MDA-MB-231 breast
RXF 393 renal = system: RXF 393 renal
SF-268 CNS = system: SF-268 CNS
SF-295 CNS = system: SF-295 CNS
SF-539 CNS = system: SF-539 CNS
UACC-257 melanoma = system: UACC-257 melanoma
M14 melanoma = system: M14 melanoma
HCT-15 colon = system: HCT-15 colon
HT29 colon = system: HT29 colon
SNB-75 CNS = system: SNB-75 CNS
SNB-19 CNS = system: SNB-19 CNS
U251 CNS = system: U251 CNS
PC-3 prostate = system: PC-3 prostate
SK-MEL-5 melanoma = system: SK-MEL-5 melanoma
UACC-62 melanoma = system: UACC-62 melanoma
LOX IMVI melanoma = system: LOX IMVI melanoma
SK-MEL-28 melanoma = system: SK-MEL-28 melanoma

Measured: growth

N#C/C(=C\c1ccc(-c2cccc(C(F)(F)F)c2)o1)c1ccccc1
inactive: DU-145 prostate 102% | K-562 leukemia 87.1% | MALME-3M melanoma 96.4% | MDA-MB-231 breast 74.4% | RXF 393 renal 101% | SF-268 CNS 107% | SF-295 CNS 89.1% | SF-539 CNS 95.6% | UACC-257 melanoma 103% | M14 melanoma 84.5% | HCT-15 colon 62.5% | HT29 colon 86.3% | SNB-75 CNS 85% | SNB-19 CNS 99.1% | U251 CNS 100% | PC-3 prostate 90.4% | SK-MEL-5 melanoma 92.6% | UACC-62 melanoma 71.4% | LOX IMVI melanoma 86.5% | SK-MEL-28 melanoma 98.4%

O=C(/C=C/c1ccc(Oc2ccc(Br)cc2)cc1)c1ccc(Br)cc1
inactive: DU-145 prostate 102% | K-562 leukemia 91.8% | MALME-3M melanoma 98% | MDA-MB-231 breast 101% | RXF 393 renal 100% | SF-268 CNS 101% | SF-295 CNS 100% | SF-539 CNS 102% | UACC-257 melanoma 98.1% | M14 melanoma 93.5% | HCT-15 colon 98.5% | HT29 colon 100% | SNB-75 CNS 90.7% | SNB-19 CNS 97.6% | U251 CNS 95% | PC-3 prostate 100% | SK-MEL-5 melanoma 102% | UACC-62 melanoma 91.4% | LOX IMVI melanoma 96.2% | SK-MEL-28 melanoma 105%

Cc1[nH]c(C2CC(c3ccc(C(F)(F)F)c(F)c3)=NN2c2ccccc2)c(C)c1C(=O)NCC(F)(F)F (stereo not given)
inactive: DU-145 prostate 94.7% | K-562 leukemia 76% | MALME-3M melanoma 79.7% | MDA-MB-231 breast 88.8% | RXF 393 renal 80.8% | SF-268 CNS 84.7% | SF-295 CNS 87.1% | SF-539 CNS 94.4% | UACC-257 melanoma 97.6% | M14 melanoma 94.8% | HCT-15 colon 76.2% | HT29 colon 84.6% | SNB-75 CNS 82.5% | SNB-19 CNS 85.6% | U251 CNS 91% | PC-3 prostate 74.6% | SK-MEL-5 melanoma 95.7% | UACC-62 melanoma 75.5% | LOX IMVI melanoma 88.6% | SK-MEL-28 melanoma 96.9%

CCN1C2CCC1/C(=C\c1ccc(F)cc1)C(=O)/C2=C/c1ccc(F)cc1
inactive: K-562 leukemia 20.5% | MALME-3M melanoma 55.7% | MDA-MB-231 breast 62.5% | RXF 393 renal 57.9% | SF-268 CNS 38.4% | SF-295 CNS 36.3% | SF-539 CNS 51.8% | UACC-257 melanoma 50.8% | M14 melanoma 35.9% | HCT-15 colon 30.4% | HT29 colon 23.7% | SNB-75 CNS 40.6% | SNB-19 CNS 51% | U251 CNS 21.2% | PC-3 prostate 38.5% | SK-MEL-5 melanoma 48.2% | UACC-62 melanoma 35.7% | LOX IMVI melanoma 19.7% | SK-MEL-28 melanoma 72.5%
active: DU-145 prostate 9.04%

O=C(C1CCCCC1)[C@@H]1[C@]2(C(=O)NC3CCCCC32)[C@@H]2CCCN2[C@@]12C(=O)NC1CCC(Cl)CC12 (stereo not given in full)
active: DU-145 prostate -98% [100 µM] | K-562 leukemia -66% [100 µM] | MALME-3M melanoma -66.4% [100 µM] | MDA-MB-231 breast -71.7% [100 µM] | RXF 393 renal -66.6% [100 µM] | SF-268 CNS -77.4% [100 µM] | SF-295 CNS -92.5% [100 µM] | SF-539 CNS -93.3% [100 µM] | UACC-257 melanoma -77.8% [100 µM] | M14 melanoma -83.2% [100 µM] | HCT-15 colon -83.4% [100 µM] | HT29 colon -85.2% [100 µM] | SNB-75 CNS -68.8% [100 µM] | SNB-19 CNS -92.5% [100 µM] | U251 CNS -90.6% [100 µM] | PC-3 prostate -87.9% [100 µM] | SK-MEL-5 melanoma -97.1% [100 µM] | UACC-62 melanoma -95.4% [100 µM] | LOX IMVI melanoma -83.4% [100 µM] | SK-MEL-28 melanoma -83% [100 µM]

Clc1ccccc1-c1cnn2cc(-c3ccccc3)cnc12
inactive: DU-145 prostate 87.6% | K-562 leukemia 67.3% | MALME-3M melanoma 89.9% | MDA-MB-231 breast 72.4% | RXF 393 renal 87.6% | SF-268 CNS 85.6% | SF-295 CNS 82.9% | SF-539 CNS 81.3% | UACC-257 melanoma 86.3% | M14 melanoma 91.5% | HCT-15 colon 70.1% | HT29 colon 73.4% | SNB-75 CNS 74.2% | SNB-19 CNS 71% | U251 CNS 82.9% | PC-3 prostate 86.4% | SK-MEL-5 melanoma 93.2% | UACC-62 melanoma 65.9% | LOX IMVI melanoma 94.6% | SK-MEL-28 melanoma 88.3%

CCOc1ccc(-n2nc(C(=O)NCc3ccccc3OC)nc2-c2cc(OC)c(OC)c(OC)c2)cc1
inactive: DU-145 prostate 65.2% | K-562 leukemia 22.1% | MALME-3M melanoma 87.5% | MDA-MB-231 breast 17.8% | RXF 393 renal 43.5% | SF-268 CNS 54.1% | SF-295 CNS 34.8% | SF-539 CNS 49.2% | UACC-257 melanoma 62.7% | M14 melanoma 42.2% | HCT-15 colon 29% | HT29 colon 40.6% | SNB-75 CNS 30% | SNB-19 CNS 45.2% | U251 CNS 42.5% | PC-3 prostate 24.6% | UACC-62 melanoma 37% | LOX IMVI melanoma 36.3% | SK-MEL-28 melanoma 36.6%
active: SK-MEL-5 melanoma -1.22%

N#Cc1cccc(C2C3=C(COC3=O)N(CCO)c3cc4c(cc32)OCO4)c1 (stereo not given)
active: K-562 leukemia 9.87% | SF-295 CNS 4.98% | SF-539 CNS 8.85% | HT29 colon 6.62%
inactive: DU-145 prostate 37.3% | MALME-3M melanoma 49.6% | MDA-MB-231 breast 59.4% | RXF 393 renal 41.5% | SF-268 CNS 40.3% | UACC-257 melanoma 55.3% | M14 melanoma 14.5% | HCT-15 colon 26.1% | SNB-75 CNS 13% | SNB-19 CNS 32.9% | U251 CNS 21.7% | PC-3 prostate 29.4% | SK-MEL-5 melanoma 29.6% | UACC-62 melanoma 43.4% | LOX IMVI melanoma 35.9% | SK-MEL-28 melanoma 55.2%

O=[N+]([O-])c1ccc(-c2cn3nc(-c4c[nH]c5ccccc45)sc3n2)cc1
inactive: DU-145 prostate 110% | K-562 leukemia 84.1% | MALME-3M melanoma 89.5% | MDA-MB-231 breast 94% | RXF 393 renal 108% | SF-268 CNS 108% | SF-295 CNS 102% | SF-539 CNS 105% | UACC-257 melanoma 95.3% | M14 melanoma 97% | HCT-15 colon 86% | HT29 colon 95.3% | SNB-75 CNS 96.4% | SNB-19 CNS 93.4% | U251 CNS 96.9% | PC-3 prostate 93.7% | SK-MEL-5 melanoma 91.2% | UACC-62 melanoma 84.2% | LOX IMVI melanoma 94.7% | SK-MEL-28 melanoma 111%

Ic1ccccc1I
inactive: DU-145 prostate 116% | K-562 leukemia 103% | MALME-3M melanoma 131% | MDA-MB-231 breast 111% | RXF 393 renal 100% | SF-268 CNS 111% | SF-295 CNS 106% | SF-539 CNS 104% | UACC-257 melanoma 88.3% | M14 melanoma 94.3% | HCT-15 colon 99.8% | HT29 colon 107% | SNB-75 CNS 88.3% | SNB-19 CNS 103% | U251 CNS 99% | PC-3 prostate 99.7% | SK-MEL-5 melanoma 102% | UACC-62 melanoma 97.3% | LOX IMVI melanoma 102% | SK-MEL-28 melanoma 108%

CN1CCN(Cc2ccc(NC(=O)c3cncc(C#Cc4cnc(N)c5ccc(F)cc45)c3)cc2C(F)(F)F)CC1
active: DU-145 prostate 4.11% | K-562 leukemia -63.7% | MALME-3M melanoma -17.2% | MDA-MB-231 breast -58.2% | RXF 393 renal -3.82% | SF-539 CNS -3.72% | M14 melanoma -0.651% | HCT-15 colon -86.1% | HT29 colon -56.3% | SNB-75 CNS -3.01% | U251 CNS -92.4% | SK-MEL-5 melanoma -21.8% | LOX IMVI melanoma -90.3%
inactive: SF-268 CNS 29.6% | SF-295 CNS 28.2% | UACC-257 melanoma 47.5% | SNB-19 CNS 29.4% | PC-3 prostate 18.6% | UACC-62 melanoma 20.6% | SK-MEL-28 melanoma 34.3%

COc1cc(OC)c2sc(-c3ccc(-n4cncc4-c4cc(OC)c(OC)c(OC)c4)cc3)nc2c1
active: RXF 393 renal 4.25%
inactive: DU-145 prostate 78.3% | K-562 leukemia 45.7% | MALME-3M melanoma 61.7% | MDA-MB-231 breast 54.4% | SF-268 CNS 61% | SF-295 CNS 60.6% | SF-539 CNS 62.1% | UACC-257 melanoma 59.8% | M14 melanoma 69% | HCT-15 colon 41.3% | HT29 colon 44.5% | SNB-75 CNS 82.9% | SNB-19 CNS 49.7% | U251 CNS 43.1% | PC-3 prostate 34.4% | SK-MEL-5 melanoma 20.9% | UACC-62 melanoma 43.8% | LOX IMVI melanoma 57.7% | SK-MEL-28 melanoma 73%

Cc1ccc2nc(/C(C#N)=C(/CCCO)NC(Cc3ccccc3)C(=O)OCc3ccccc3)[nH]c(=O)c2c1 (stereo not given)
inactive: DU-145 prostate 98.4% | K-562 leukemia 119% | MALME-3M melanoma 126% | MDA-MB-231 breast 113% | RXF 393 renal 127% | SF-268 CNS 102% | SF-295 CNS 98.7% | SF-539 CNS 65.1% | UACC-257 melanoma 121% | M14 melanoma 98.4% | HCT-15 colon 117% | HT29 colon 130% | SNB-75 CNS 113% | SNB-19 CNS 90.4% | U251 CNS 104% | PC-3 prostate 115% | SK-MEL-5 melanoma 73.3% | UACC-62 melanoma 99.1% | LOX IMVI melanoma 98.5% | SK-MEL-28 melanoma 96.4%

CN1CCN(C(=O)[C@@]2(C)CC[C@]3(C)CC[C@]4(C)C(=CC[C@@H]5[C@@]6(C)CCC(=O)NC(C)(C)[C@@H]6CC[C@]54C)[C@@H]3C2)CC1
inactive: DU-145 prostate 86.7% | K-562 leukemia 16% | MALME-3M melanoma 19.8% | MDA-MB-231 breast 61.1% | RXF 393 renal 35% | SF-268 CNS 63.1% | SF-295 CNS 90.5% | SF-539 CNS 43.9% | HCT-15 colon 30.3% | SNB-75 CNS 87.3% | SNB-19 CNS 79.4% | U251 CNS 40.4% | PC-3 prostate 27.4% | UACC-62 melanoma 26.4%
active: UACC-257 melanoma -12.9% | M14 melanoma 0.579% | HT29 colon 3.61% | SK-MEL-5 melanoma -41% | LOX IMVI melanoma 8.99% | SK-MEL-28 melanoma -6.92%
